Data reported in PMC7862700, “An all-to-all approach to the identification of sequence-specific readers for epigenetic DNA modifications on cytosine”.

Columns and labels:
Experiment in all cases: DAPPL (digital affinity profiling via proximity ligation, sequencing); 10 mM Tris-HCl pH 7.5, 50 mM NaCl, 1 mM DTT, 4% glycerol, room temperature, 30 min; GST-TFs on glutathione beads, 16-mer random dsDNA library, 0.1% formaldehyde crosslink after washing; high values mean tight binding
FLI1 = target: T1, FLI1 (Homo sapiens, UniProt Q01543 1-452); conditions: protein: recombinant; tags: N-terminal GST; dsDNA, one strand shown
T1 sequence: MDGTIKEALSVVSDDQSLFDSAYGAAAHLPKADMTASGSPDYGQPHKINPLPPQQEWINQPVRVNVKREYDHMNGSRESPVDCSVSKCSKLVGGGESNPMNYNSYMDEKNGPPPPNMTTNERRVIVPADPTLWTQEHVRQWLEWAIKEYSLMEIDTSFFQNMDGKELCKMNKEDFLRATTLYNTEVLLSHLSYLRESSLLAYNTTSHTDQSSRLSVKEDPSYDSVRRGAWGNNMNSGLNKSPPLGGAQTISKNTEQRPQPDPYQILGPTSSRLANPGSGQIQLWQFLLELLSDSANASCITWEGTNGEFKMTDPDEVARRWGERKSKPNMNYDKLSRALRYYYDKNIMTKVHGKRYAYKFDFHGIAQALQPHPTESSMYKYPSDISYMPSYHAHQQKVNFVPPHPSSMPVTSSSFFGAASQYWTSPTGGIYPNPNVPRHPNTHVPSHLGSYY
Procedure, shortened: (§1)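 Binding signal is given per hexamer as its read frequency for a factor divided by its frequency in the tag-only sample. GST-fused human transcription factors were expressed in yeast, captured on glutathione beads, barcoded with DNA and pooled with that sample, then incubated with 200 nmole of a 16-mer random double-stranded DNA library in Tris/NaCl/DTT/glycerol buffer for 30 min at room temperature. The pools were then washed, crosslinked, proximity-ligated, amplified by PCR and sequenced on an Illumina NextSeq500.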

ELK1 = target: T2, ELK1 (Homo sapiens, UniProt P19419 1-428); conditions: protein: recombinant; tags: N-terminal GST; dsDNA, one strand shown
T2 sequence: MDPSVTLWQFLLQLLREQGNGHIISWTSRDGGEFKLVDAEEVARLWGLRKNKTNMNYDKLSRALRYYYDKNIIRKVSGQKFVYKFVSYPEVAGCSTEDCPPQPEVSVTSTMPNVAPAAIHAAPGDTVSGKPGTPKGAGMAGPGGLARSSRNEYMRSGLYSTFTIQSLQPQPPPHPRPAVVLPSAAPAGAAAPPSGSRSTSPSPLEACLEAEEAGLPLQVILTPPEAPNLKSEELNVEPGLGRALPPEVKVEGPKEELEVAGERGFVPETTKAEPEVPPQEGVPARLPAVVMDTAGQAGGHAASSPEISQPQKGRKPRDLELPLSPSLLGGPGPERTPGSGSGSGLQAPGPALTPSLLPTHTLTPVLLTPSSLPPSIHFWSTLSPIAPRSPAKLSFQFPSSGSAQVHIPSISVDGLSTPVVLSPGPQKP
Procedure, shortened: as §1

GABPA = target: T3, GABPA (Homo sapiens, UniProt Q06546 1-454); conditions: protein: recombinant; tags: N-terminal GST; dsDNA, one strand shown
T3 sequence: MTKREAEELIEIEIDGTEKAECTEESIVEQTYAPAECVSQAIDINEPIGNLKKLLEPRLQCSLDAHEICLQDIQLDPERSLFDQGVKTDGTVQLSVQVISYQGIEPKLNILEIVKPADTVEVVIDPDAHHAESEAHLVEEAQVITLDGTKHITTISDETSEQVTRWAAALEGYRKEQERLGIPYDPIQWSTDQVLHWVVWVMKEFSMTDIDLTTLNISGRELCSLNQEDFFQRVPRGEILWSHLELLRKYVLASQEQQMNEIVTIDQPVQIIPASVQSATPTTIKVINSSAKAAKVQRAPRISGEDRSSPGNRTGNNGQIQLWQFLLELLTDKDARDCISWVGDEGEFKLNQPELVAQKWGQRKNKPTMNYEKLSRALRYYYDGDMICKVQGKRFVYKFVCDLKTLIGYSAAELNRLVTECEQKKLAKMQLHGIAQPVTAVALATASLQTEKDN
Procedure, shortened: as §1

ERG = target: T4, ERG (Homo sapiens, UniProt P11308 1-479); conditions: protein: recombinant; tags: N-terminal GST; dsDNA, one strand shown
T4 sequence: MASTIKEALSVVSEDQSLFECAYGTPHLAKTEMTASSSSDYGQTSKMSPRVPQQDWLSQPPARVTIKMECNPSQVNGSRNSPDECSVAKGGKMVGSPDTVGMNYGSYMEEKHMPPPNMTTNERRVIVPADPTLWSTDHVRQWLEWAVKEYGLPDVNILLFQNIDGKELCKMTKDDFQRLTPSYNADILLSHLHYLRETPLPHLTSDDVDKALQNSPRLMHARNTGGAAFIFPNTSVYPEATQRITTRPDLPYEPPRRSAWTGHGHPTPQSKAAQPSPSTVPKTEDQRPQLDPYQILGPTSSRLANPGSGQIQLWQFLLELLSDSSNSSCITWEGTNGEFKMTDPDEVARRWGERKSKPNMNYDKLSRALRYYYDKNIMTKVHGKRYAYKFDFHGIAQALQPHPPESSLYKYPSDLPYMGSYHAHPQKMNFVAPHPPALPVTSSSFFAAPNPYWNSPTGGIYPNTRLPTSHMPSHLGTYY
Procedure, shortened: as §1

ELF1 = ELF1 (Homo sapiens, UniProt P32519 1-619); conditions: protein: recombinant; tags: N-terminal GST; dsDNA, one strand shown
Chain of ELF1 (P32519 whole entry): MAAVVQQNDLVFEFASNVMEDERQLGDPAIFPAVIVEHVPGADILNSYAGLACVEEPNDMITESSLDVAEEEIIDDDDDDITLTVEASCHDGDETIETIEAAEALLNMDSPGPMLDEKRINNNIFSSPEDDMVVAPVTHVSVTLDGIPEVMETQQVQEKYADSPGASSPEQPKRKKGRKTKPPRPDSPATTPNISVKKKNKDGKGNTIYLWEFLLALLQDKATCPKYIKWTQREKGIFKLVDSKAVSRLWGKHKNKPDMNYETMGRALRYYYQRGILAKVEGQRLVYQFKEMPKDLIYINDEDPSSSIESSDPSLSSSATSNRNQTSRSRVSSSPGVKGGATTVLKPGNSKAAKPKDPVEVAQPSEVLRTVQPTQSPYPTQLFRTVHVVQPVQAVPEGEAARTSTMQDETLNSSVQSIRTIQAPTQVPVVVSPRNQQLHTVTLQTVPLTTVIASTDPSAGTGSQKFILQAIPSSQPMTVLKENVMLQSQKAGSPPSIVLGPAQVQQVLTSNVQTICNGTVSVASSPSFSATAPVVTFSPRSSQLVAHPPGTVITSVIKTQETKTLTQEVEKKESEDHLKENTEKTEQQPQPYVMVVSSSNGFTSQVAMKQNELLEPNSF
Procedure, shortened: as §1

EHF = target: T5, EHF (Homo sapiens, UniProt Q9NZC4 1-300); conditions: protein: recombinant; tags: N-terminal GST; dsDNA, one strand shown
T5 sequence: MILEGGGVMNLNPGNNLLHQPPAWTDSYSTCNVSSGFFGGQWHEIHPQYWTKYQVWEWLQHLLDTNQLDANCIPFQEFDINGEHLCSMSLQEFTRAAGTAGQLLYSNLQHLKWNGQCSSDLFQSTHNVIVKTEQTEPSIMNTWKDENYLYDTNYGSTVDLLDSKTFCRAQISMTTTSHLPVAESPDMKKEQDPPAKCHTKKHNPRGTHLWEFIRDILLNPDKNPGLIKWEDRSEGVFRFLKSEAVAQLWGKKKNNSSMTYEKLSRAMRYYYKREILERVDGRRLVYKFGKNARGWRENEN
Procedure, shortened: as §1

SPI1 = SPI1 (Homo sapiens, UniProt P17947 1-270); conditions: protein: recombinant; tags: N-terminal GST; dsDNA, one strand shown
Procedure, shortened: as §1

SPIB = SPIB (Homo sapiens, UniProt Q01892 1-262); conditions: protein: recombinant; tags: N-terminal GST; dsDNA, one strand shown
Chain of SPIB (Q01892 whole entry): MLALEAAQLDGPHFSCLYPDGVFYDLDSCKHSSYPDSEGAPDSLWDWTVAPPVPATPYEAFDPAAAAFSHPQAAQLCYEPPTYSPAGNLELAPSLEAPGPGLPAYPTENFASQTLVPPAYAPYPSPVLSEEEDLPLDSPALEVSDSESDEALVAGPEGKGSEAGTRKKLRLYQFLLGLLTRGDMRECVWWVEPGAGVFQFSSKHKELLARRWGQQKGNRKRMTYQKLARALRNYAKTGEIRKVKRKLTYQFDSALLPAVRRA
Procedure, shortened: as §1

ELK3 = target: T6, ELK3 (Homo sapiens, UniProt P41970 1-407); conditions: protein: recombinant; tags: N-terminal GST; dsDNA, one strand shown
T6 sequence: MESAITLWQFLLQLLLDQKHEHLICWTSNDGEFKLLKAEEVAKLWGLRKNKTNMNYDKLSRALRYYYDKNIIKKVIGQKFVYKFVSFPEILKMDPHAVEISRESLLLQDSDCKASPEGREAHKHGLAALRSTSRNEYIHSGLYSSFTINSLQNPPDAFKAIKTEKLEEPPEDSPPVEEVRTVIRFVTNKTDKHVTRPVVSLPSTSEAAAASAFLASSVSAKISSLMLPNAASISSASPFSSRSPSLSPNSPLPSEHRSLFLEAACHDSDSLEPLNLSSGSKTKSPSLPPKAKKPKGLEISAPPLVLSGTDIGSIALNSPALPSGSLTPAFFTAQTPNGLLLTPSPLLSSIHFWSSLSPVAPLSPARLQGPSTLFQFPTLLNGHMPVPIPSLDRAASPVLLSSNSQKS
Procedure, shortened: as §1

FEV = target: T7, FEV (Homo sapiens, UniProt Q99581 1-238); conditions: protein: recombinant; tags: N-terminal GST; dsDNA, one strand shown
T7 sequence: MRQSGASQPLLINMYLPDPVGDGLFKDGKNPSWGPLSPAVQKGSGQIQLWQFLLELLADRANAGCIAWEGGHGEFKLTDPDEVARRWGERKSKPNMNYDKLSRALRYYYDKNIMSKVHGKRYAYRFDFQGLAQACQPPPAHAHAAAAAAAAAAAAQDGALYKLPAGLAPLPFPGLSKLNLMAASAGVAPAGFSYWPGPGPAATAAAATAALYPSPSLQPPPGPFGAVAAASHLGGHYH
Procedure, shortened: as §1

ETV5 = ETV5 (Homo sapiens, UniProt P41161 1-510); conditions: protein: recombinant; tags: N-terminal GST; dsDNA, one strand shown
Chain of ETV5 (P41161 whole entry): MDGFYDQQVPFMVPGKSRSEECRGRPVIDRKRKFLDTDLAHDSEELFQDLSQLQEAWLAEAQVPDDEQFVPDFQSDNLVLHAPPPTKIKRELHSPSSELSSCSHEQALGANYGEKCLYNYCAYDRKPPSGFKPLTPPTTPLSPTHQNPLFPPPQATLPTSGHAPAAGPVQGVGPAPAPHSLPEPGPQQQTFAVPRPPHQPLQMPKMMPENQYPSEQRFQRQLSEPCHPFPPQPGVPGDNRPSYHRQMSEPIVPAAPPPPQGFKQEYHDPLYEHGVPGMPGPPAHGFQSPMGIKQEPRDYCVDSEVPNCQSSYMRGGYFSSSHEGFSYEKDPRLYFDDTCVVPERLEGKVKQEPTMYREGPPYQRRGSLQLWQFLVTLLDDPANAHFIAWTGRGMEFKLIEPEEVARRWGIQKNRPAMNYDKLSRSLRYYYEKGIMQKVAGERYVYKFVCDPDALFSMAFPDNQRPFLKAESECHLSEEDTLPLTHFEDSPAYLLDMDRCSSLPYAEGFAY
Procedure, shortened: as §1

HSF1 = HSF1 (Homo sapiens, UniProt Q00613 1-529); conditions: protein: recombinant; tags: N-terminal GST; chain copies: 3; dsDNA, one strand shown
Chain of HSF1 (Q00613 whole entry): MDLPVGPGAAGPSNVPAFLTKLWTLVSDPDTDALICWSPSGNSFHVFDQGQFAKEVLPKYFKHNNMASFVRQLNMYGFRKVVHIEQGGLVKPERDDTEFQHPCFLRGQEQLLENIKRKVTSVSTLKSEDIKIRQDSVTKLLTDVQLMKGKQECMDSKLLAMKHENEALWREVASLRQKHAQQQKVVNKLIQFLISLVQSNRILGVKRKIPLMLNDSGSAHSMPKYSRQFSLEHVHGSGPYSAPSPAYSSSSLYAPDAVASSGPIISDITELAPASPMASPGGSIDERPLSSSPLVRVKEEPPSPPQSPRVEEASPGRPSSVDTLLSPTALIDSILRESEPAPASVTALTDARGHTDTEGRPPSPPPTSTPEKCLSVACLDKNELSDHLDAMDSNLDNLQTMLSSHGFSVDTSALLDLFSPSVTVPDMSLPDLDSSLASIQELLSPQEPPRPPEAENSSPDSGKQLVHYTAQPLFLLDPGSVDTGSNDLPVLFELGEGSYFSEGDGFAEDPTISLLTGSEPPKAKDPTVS
Procedure, shortened: as §1

SPIC = target: T8, SPIC (Homo sapiens, UniProt Q8N5J4 1-248); conditions: protein: recombinant; tags: N-terminal GST; dsDNA, one strand shown
T8 sequence: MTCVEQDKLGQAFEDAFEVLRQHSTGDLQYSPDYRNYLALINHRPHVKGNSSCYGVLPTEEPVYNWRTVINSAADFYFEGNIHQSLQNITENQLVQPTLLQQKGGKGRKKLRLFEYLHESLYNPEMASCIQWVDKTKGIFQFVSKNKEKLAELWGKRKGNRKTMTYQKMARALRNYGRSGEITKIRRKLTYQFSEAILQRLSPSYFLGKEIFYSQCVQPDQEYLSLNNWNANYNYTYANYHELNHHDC
Procedure, shortened: as §1

ELF4 = ELF4 (Homo sapiens, UniProt Q99607 1-663); conditions: protein: recombinant; tags: N-terminal GST; dsDNA, one strand shown
Chain of ELF4 (Q99607 whole entry): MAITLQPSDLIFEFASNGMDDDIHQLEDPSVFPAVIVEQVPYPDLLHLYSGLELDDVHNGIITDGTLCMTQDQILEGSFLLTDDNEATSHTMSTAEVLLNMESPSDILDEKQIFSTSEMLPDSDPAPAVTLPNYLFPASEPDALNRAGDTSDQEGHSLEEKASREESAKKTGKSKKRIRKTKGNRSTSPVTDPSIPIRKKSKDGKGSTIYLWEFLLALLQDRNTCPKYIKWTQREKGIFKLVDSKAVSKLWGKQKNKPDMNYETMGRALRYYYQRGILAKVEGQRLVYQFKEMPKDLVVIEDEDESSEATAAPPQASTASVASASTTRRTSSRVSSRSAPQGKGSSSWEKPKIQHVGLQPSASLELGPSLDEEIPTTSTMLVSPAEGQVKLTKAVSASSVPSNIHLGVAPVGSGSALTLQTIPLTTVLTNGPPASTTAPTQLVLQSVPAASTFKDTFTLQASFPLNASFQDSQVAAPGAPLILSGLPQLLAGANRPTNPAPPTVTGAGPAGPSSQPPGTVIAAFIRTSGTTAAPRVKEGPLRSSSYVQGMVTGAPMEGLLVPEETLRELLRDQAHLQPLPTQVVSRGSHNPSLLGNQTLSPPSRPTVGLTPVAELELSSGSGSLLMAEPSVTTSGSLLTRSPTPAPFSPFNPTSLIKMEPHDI
Procedure, shortened: as §1

ELK4 = target: T9, ELK4 (Homo sapiens, UniProt P28324-2 1-405); conditions: protein: recombinant; tags: N-terminal GST; dsDNA, one strand shown
T9 sequence: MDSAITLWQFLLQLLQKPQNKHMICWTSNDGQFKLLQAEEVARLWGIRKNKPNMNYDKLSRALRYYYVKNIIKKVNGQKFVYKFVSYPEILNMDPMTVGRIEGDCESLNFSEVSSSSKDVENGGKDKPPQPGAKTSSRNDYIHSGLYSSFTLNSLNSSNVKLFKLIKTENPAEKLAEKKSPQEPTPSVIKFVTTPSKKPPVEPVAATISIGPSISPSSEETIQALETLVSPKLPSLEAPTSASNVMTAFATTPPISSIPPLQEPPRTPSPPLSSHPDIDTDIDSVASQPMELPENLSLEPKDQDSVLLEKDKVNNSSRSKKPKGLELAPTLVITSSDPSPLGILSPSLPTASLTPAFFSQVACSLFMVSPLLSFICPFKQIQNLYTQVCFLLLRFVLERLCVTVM
Procedure, shortened: as §1

ETV2 = target: T10, ETV2 (Homo sapiens, UniProt O00321 1-342); conditions: protein: recombinant; tags: N-terminal GST; dsDNA, one strand shown
T10 sequence: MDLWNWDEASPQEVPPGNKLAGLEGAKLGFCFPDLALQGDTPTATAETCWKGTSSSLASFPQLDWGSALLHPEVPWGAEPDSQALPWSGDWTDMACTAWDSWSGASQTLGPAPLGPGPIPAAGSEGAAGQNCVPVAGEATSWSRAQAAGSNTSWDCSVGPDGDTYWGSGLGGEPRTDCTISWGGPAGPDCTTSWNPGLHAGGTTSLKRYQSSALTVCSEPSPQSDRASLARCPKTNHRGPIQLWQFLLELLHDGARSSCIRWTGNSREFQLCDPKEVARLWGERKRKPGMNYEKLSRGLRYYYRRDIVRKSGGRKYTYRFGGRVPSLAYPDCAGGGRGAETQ
Procedure, shortened: as §1

ELF3 = target: T11, ELF3 (Homo sapiens, UniProt P78545 1-371); conditions: protein: recombinant; tags: N-terminal GST; dsDNA, one strand shown
T11 sequence: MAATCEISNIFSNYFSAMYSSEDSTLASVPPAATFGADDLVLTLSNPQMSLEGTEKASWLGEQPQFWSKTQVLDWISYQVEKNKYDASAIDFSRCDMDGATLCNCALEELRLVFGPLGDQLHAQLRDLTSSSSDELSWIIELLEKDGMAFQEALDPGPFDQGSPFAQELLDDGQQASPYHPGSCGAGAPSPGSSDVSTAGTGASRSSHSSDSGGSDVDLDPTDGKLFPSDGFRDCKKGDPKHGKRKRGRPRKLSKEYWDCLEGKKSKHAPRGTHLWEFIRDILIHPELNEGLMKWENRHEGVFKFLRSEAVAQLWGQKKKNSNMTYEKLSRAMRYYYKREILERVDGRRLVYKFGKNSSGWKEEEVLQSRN
Procedure, shortened: as §1

CRX = CRX (Homo sapiens, UniProt O43186 1-299); conditions: protein: recombinant; tags: N-terminal GST; dsDNA, one strand shown
Chain of CRX (O43186 whole entry): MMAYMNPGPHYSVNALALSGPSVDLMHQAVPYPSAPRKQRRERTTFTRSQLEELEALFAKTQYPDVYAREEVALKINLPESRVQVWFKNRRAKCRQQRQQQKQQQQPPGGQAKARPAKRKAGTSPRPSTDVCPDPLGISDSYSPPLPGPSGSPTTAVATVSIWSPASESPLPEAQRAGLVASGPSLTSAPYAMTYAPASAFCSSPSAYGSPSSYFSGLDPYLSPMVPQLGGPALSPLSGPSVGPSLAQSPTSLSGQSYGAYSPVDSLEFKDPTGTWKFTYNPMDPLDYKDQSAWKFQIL
Procedure, shortened: as §1

ETV1 = ETV1 (Homo sapiens, UniProt P50549 1-477); conditions: protein: recombinant; tags: N-terminal GST; dsDNA, one strand shown
Chain of ETV1 (P50549 whole entry): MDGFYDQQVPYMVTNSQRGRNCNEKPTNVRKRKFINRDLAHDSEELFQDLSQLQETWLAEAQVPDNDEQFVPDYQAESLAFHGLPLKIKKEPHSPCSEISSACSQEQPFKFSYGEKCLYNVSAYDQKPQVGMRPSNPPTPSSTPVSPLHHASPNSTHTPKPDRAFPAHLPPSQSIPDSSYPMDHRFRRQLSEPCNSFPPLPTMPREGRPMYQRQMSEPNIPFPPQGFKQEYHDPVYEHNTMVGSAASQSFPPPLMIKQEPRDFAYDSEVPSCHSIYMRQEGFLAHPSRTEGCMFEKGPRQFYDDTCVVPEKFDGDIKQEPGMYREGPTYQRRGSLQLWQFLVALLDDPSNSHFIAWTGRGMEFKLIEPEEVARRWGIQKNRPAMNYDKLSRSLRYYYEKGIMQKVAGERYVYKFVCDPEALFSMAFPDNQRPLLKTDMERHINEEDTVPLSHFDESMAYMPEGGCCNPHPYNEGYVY
Procedure, shortened: as §1

## TGAACA
FLI1
  binding signal: 1.25 fold enrichment (6-mer frequency, TF over GST control)
ELK1
  binding signal: 1.23 fold enrichment (6-mer frequency, TF over GST control)
GABPA
  binding signal: 1.18 fold enrichment (6-mer frequency, TF over GST control)
ERG
  binding signal: 1.21 fold enrichment (6-mer frequency, TF over GST control)
ELF1
  binding signal: 1.26 fold enrichment (6-mer frequency, TF over GST control)
EHF
  binding signal: 1.27 fold enrichment (6-mer frequency, TF over GST control)
SPI1
  binding signal: 1.14 fold enrichment (6-mer frequency, TF over GST control)
SPIB
  binding signal: 1.23 fold enrichment (6-mer frequency, TF over GST control)
ELK3
  binding signal: 1.33 fold enrichment (6-mer frequency, TF over GST control)
FEV
  binding signal: 1.21 fold enrichment (6-mer frequency, TF over GST control)
ETV5
  binding signal: 1.2 fold enrichment (6-mer frequency, TF over GST control)
HSF1
  binding signal: 1.18 fold enrichment (6-mer frequency, TF over GST control)
SPIC
  binding signal: 1.29 fold enrichment (6-mer frequency, TF over GST control)
ELF4
  binding signal: 1.24 fold enrichment (6-mer frequency, TF over GST control)
ELK4
  binding signal: 1.4 fold enrichment (6-mer frequency, TF over GST control)
ETV2
  binding signal: 1.27 fold enrichment (6-mer frequency, TF over GST control)
ELF3
  binding signal: 1.3 fold enrichment (6-mer frequency, TF over GST control)
CRX
  binding signal: 1.06 fold enrichment (6-mer frequency, TF over GST control)
ETV1
  binding signal: 1.27 fold enrichment (6-mer frequency, TF over GST control)
